Shown are actives, neighbours in structure and some others; about 4.1% of the full set was active somewhere.
ALR inh – inhibitors of human sulfhydryl oxidase ALR; P55789; purified ALR, DTT oxidation, H2O2 HRP-luminol luminescence; inhibition, % (no concentration beside the values); 290,000 compounds, 3.8% hits;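 active means mean replicate inhibition above about 79%, with every replicate also reaching it, limit read from the data; inconclusive means only one of the two criteria met; inactive means mean below limit and not every replicate reaching it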
Target sequence (P55789 whole entry, looked up): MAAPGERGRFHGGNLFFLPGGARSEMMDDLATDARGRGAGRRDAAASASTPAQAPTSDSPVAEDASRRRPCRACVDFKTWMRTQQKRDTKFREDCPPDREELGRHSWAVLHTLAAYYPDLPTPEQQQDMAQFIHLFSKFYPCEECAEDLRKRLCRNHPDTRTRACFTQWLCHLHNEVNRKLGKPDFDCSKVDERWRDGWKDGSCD
CASP6 VEID inh – blocks human caspase-6 cleavage activity; AID 686996; 350,000 compounds, 0.53% hits; inhibition, % at 12.5 µM; purified caspase-6, Z-VEID-R110 cleavage fluorescence;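 active means mean inhibition across replicates at least about 35%, with every replicate also reaching that limit, limit read from the data; inconclusive means only one of the two criteria met; inactive means neither criterion met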
Target sequence (P55212 24-179 limits assumed): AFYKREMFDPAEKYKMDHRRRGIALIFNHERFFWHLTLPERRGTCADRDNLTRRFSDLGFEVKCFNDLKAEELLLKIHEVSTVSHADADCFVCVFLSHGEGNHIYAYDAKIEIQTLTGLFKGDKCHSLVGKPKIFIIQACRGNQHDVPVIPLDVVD
Target sequence (P55212 194-293 limits assumed): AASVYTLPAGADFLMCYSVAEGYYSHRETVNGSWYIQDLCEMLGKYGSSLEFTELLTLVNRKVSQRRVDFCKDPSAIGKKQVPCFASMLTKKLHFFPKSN
PglD inh – inhibitors of Campylobacter jejuni PglD acetyltransferase. purified PglD enzyme, DTNB colorimetric CoA detection. inhibition, % at 12.5 µM. 360,000 compounds, 0.098% hits. AID 602405; in the data active means inhibition above about 16%, passing the limit was not always enough; inconclusive means no clear call, values can overlap the other calls
CFTR F508del cor – correctors of CFTR F508del function in bronchial epithelial cells | AID 720511 | 350,000 compounds, 0.36% hits | CFBE cells, YFP halide quenching; stimulated with forskolin plus potentiator P3; % fluorescence drop versus neutral controls | activity (quench increase), % at 7.58 µM;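 active means mean added fluorescence quench of at least 8% versus neutral control, with both replicates also reaching 8%; inconclusive means only one of the mean or replicate conditions met; inactive means mean below 8% and not both replicates reaching 8%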;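 further: cells transiently co-express mutant CFTR-F508del with the halide-sensitive YFP; corrector assay measuring rescue of mutant channel to the surface after 24 h compound exposure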
HIV Env fusion – inhibitors of HIV Env-mediated cell fusion. 360,000 compounds, 1.1% hits. inhibition, % at 12.3 µM. AID 651610. HeLa-JRFL Env/CEM21 cell fusion, luciferase;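 active means mean replicate inhibition score of at least 50 and every replicate individually at or above 50; inconclusive means only one of the two criteria met; inactive means mean below 50 and not all replicates reaching 50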
NSD2 inh – blocks human histone methyltransferase NSD2 | O96028 | NSD2 peptide methylation, AlphaScreen, 120 min | inhibition, % at 12.5 µM | 310,000 compounds, 0.54% hits | AID 743445; in the data active means inhibition above about 50%
Hits are given with their value; i = inactive; ? = inconclusive; nt = no result given; [ ] = another dose, or the depositor's remark.

SMILES	ALR inh	CASP6 VEID inh	PglD inh	CFTR F508del cor	HIV Env fusion	NSD2 inh
Cc1nn(C)c(C)c1/C=C/C(=O)O	nt	i	i	13	i	i
COc1ccc(C#Cc2cccc(-c3nc(C(=O)N[C@@H]4CCN(Cc5ccccc5)C4)cc4c3[C@H](CCO)N(S(=O)C(C)(C)C)C4)c2)cc1OC (stereo not given in full)	nt	i	nt	i	nt	nt
CCc1ccc(NC(=O)/C(C#N)=C\c2ccc(OC)c(C(=O)O)c2)cc1	99	nt	nt	i	i	i
COc1ccc(Cl)cc1NC(=O)CSc1nc(C)cc(C)n1	nt	i	nt	nt	i	i
COCCN(C(=O)c1cc(-c2ccco2)nc2ccccc12)c1c(N)n(Cc2ccccc2)c(=O)[nH]c1=O	i	60	i	i	nt	i
O=S(=O)(c1ccc(Cl)cc1)N1CCC(n2cnc3cc(C(F)(F)F)ccc32)CC1	i	nt	nt	nt	63.8	i
COc1ccc(S(=O)(=O)Nc2cccc3c2O[C@H](CN(C)Cc2ccc(C(=O)Nc4ccccc4N)cc2)[C@@H](C)CN([C@@H](C)CO)C3=O)cc1	nt	nt	nt	i	nt	nt
CC=Cc1ccc2n(c1=O)C[C@H]1[C@H](CO)[C@@H](C(=O)N[C@H](C)c3ccccc3)N(C(=O)c3cnccn3)[C@@H]21 (mixture of isomers)	nt	i	i	nt	i	nt
COc1ccccc1CN1[C@@H]2c3cccc(=O)n3C[C@@H]2[C@@H](CO)[C@@H]1C(=O)NCCc1ccncc1	nt	i	i	nt	i	nt
COc1ccc(NC(=O)COC(=O)CCNC(=O)c2ccccc2)cc1OC	nt	nt	nt	nt	nt	i
CCCCN(C(=O)c1cc(-c2ccco2)nc2ccccc12)c1c(N)n(CCCC)c(=O)[nH]c1=O	i	i	nt	i	i	nt
Cc1ccc2cc(C#N)c(NCCNC(=S)NCCCN(C)C)nc2c1C	i	i	nt	i	i	i
CC(C)c1ccc(NC2CCCN(C(=O)C3=NN(C)C(=O)CC3)C2)cc1 (stereo not given)	98	i	i	i	i	i
O=C(CSc1nc2[nH]ncc2c(=O)[nH]1)Nc1ccccc1	i	i	nt	i	i	i
COc1ccccc1NC(=O)CSc1nc2nc(C)cc(C)c2c(=O)[nH]1	91	nt	nt	nt	nt	i
Cc1cc(SCC(=O)N/N=C/c2ccc(O)c(O)c2)c(C)cc1Br	99	nt	i	nt	i	i
Cc1noc(C)c1S(=O)(=O)Nc1ccc2c(c1)C(=O)N([C@@H](C)CO)C[C@H](C)[C@H](CN(C)S(=O)(=O)c1cccs1)OCCCC[C@@H](C)O2	nt	nt	i	i	i	nt
O=C(CCl)Oc1ccc2occ(C(=O)c3cccs3)c2c1	97	nt	i	nt	nt	nt
COc1cc(/C=C/C(=O)O)cc(S(=O)(=O)NNC(=O)c2ccc3c(c2)OCO3)c1OC	90	i	i	i	i	i
CCOC(=O)C(Cc1ccccc1)C(=O)Nc1ccc(N(CC)CC)cc1 (stereo not given)	99	nt	nt	nt	i	i
CCC(=O)N1CC2(C1)[C@@H](c1ccc(-c3ccc(F)cc3)cc1)[C@H](CO)N2C(C)=O	nt	i	nt	i	nt	nt
O=C(C1CCC1)N1CC2(C1)[C@H](c1ccccc1)[C@@H](CO)N2Cc1cncnc1	nt	i	nt	i	i	nt
COc1cc(-c2nc3cnccn3c2Nc2ccccc2)ccc1O	?	i	nt	i	i	nt
COc1ccc(NC2CCCN(C(=O)c3cccc(C)n3)C2)cc1OC (stereo not given)	?	i	i	i	i	i
COc1cccc(S(=O)(=O)N[C@H]2CC[C@H](CC(=O)NCc3ccncc3)O[C@@H]2CO)c1	nt	i	i	i	66[16.7 µM]	nt
SMILES	ALR inh	CASP6 VEID inh	PglD inh	CFTR F508del cor	HIV Env fusion	NSD2 inh
O=C1C=CC2=C3c4cc(O)c(O)cc4CC3(O)COC2=C1O (stereo not given)	nt	85	i	i	nt	nt
CCS(=O)(=O)N[C@H]1CC[C@@H](CC(=O)NCc2ccc(Cl)cc2)O[C@@H]1CO	nt	i	i	i	70[16.7 µM]	nt
O=C(O)c1ccc(N2C(=O)CC(N3CCN(c4cccc(C(F)(F)F)c4)CC3)C2=O)cc1 (stereo not given)	i	90	i	i	i	i
CN(C[C@H](Cc1ccccc1)N(C[C@H](Cc1cccc2ccccc12)N(CCc1ccccc1)N=O)N=O)N=O	i	i	i	i	i	nt
C[C@@H]1CN([C@H](C)CO)C(=O)c2cc(/C=C/c3ccccc3)cnc2O[C@H]1CN(C)S(=O)(=O)c1cccs1	nt	i	i	i	i	nt
Nc1cc([N+](=O)[O-])ccc1Nc1ccc(O)cc1	99	i	i	i	i	i
Cc1ncoc1C(=O)NC1CCCc2c1cnn2-c1ccc(C(C)(C)C)cc1 (stereo not given)	nt	i	i	i	56	i
CCCCNC(=O)N(O)C1N(/N=C/c2ccccc2F)C(=S)SC1(C)C (stereo not given)	i	i	i	i	81	i
O=C(Nc1cccc(Cl)c1)N[C@H]1CC[C@@H](CCNC(=O)C2CCOCC2)O[C@H]1CO	nt	i	i	i	i	nt
Cc1ccc(NC(=O)CS(=O)Cc2nc(-c3ccc(C)cc3)oc2C)cc1 (stereo not given)	99	i	i	i	i	nt
Cc1ccc(CN2CCSc3ccc(C(=O)NC4CCCC4)cc32)cc1	i	nt	i	nt	nt	i
CCOC(=O)c1sc(NNC(=O)c2ccc(C)cc2)nc1C	nt	i	i	i	i	i
Cc1ccc(NC(=O)CSc2nc(O)cc(=O)n2-c2ccc(C)cc2)cc1	100	i	i	i	i	i
CC(=O)NC[C@@H]1[C@@H](c2ccc(-c3ccccc3)cc2)[C@H](CO)N1C(=O)C1CC1	nt	i	i	i	nt	nt
CCOC(=O)C(C)Sc1ncnc2c1nnn2-c1ccc(F)cc1 (stereo not given)	96	nt	i	nt	nt	i
COc1ccc(CNc2ccc3c(c2)nc(C)n3C)cc1	89	nt	i	nt	nt	nt
CC(=O)Nc1ccc(SCC(=O)Nc2oc(C)c3c(C)n[nH]c(=O)c23)cc1	98.7	i	i	i	i	nt
Cc1oc(-c2cccs2)nc1CS(=O)CC(=O)NCc1ccc2c(c1)OCO2 (stereo not given)	i	i	i	i	i	i
Cc1ccc(Nc2nc(Cl)nc(NC(C)(C)C)n2)cc1	i	i	i	i	i	i
CO[C@@H]1CN(C)C(=O)c2ccc(NC(=O)c3cnccn3)cc2OC[C@H](C)N(C(=O)C2CC2)C[C@@H]1C	nt	i	i	i	nt	nt
Cc1ccc(C)c(CNc2ccc(S(=O)(=O)N3CCCCC3)cc2)c1	i	i	i	i	76	i
NC(=O)C1C(=O)c2ccccc2C1(C[N+](=O)[O-])c1ccccc1 (stereo not given)	nt	68.6	i	i	i	i
CC(C)OP(=O)(Nc1cccc2ccccc12)OC(C)C	i	i	nt	i	94	i
Fc1ccc(-c2csc3ncnc(N4CCN(c5ccccc5)CC4)c23)cc1	nt	i	i	i	i	i
Cc1nc(SCc2ccccc2)c([N+](=O)[O-])[nH]1	nt	nt	i	nt	i	i
SMILES	ALR inh	CASP6 VEID inh	PglD inh	CFTR F508del cor	HIV Env fusion	NSD2 inh
COc1ccc(-c2nc(CSCC(=O)NCc3ccco3)c(C)o2)cc1	99.2	nt	i	nt	nt	nt
O=C(COc1ccc(Cl)cc1Br)OCC(=O)c1ccc[nH]1	i	38	i	i	i	i
CCCn1c(SCC(=O)Nc2cc(Cl)ccc2OC)nc(O)cc1=O	98	i	i	i	i	i
CO[C@@H]1CN(C)C(=O)c2cc(NS(=O)(=O)c3cn(C)cn3)ccc2OC[C@@H](C)N(Cc2ccc(C(F)(F)F)cc2)C[C@H]1C	nt	i	i	i	88[16.7 µM]	nt
COc1ccc(-c2csc(Cc3nnc4n3CCCCC4)n2)cc1OC	98	nt	nt	nt	nt	i
O=C(C1CC1)N1CC(=O)N2[C@@H](CO)[C@@H](c3ccc(C#CCc4ccccc4)cc3)[C@@H]2C1	nt	i	nt	i	nt	nt
COc1cccc2c(N/N=C/c3ccccc3)cc(C)nc12	87	i	i	i	i	i
COCC(=O)N(C)C[C@H]1Oc2cc(C#CC3CCCC3)ccc2S(=O)(=O)N([C@H](C)CO)C[C@H]1C	nt	nt	nt	i	i	nt
N#Cc1cccc(-c2ccc(C3[C@@H]4CN(C(=O)Cc5ccccc5)C[C@H]3N4)cc2)c1 (stereo not given in full)	nt	i	nt	i	nt	nt

High-throughput results as filed in PubChem.
